Measurements published in PubChem BioAssay (NCATS).
Results filed as inconclusive are left out. Unmarked numbers belong to inactive results. The source made the active and inactive calls. Calls follow the shape of the dose curve; as a rule, active = well fitted cell-killing curve with a large enough effect; inconclusive = small, poorly fitted or top-dose-only effect, or effect the other way; inactive = no such curve, though single readings can be large or run the other way.

Experiment: qHTS assay to identify small molecule inhibitors of chordoma cells - UCH-1 (AID 1259355); also: nearly all actives have a fitted effect of over 55% in size
Details: UCH-1 chordoma viability, CellTiter-Glo, 48 h, combination; series mostly up to 46.1 µM; activity, negative = inhibition: at the top concentration
Text: NIH Chemical Genomics Center [NCGC]
Chordoma is a rare and slow growing tumor that can occur anywhere along the spine, from the base of the skull to the tailbone. Current treatment options for chordoma is surgery and radiation therapy for those who are not candidates for surgery. But chordomas tend to return in the same location or surrounding areas of the original tumor after surgery and/or radiation. Chemotherapy can slow down the progression of the tumor. As chordoma is slow growing, the general cytotoxic agents that kill fast growing cells are ineffective, and some patients have been reported to respond to molecularly targeted drugs.
NCATS Pharmaceutical Collection (NPC) containing approximately 3000 clinically approved and investigational drugs were used to screen at 15 concentrations in a chordoma cell lines, UCH-1, to identify small molecule compounds that can inhibit chordoma cell growth.
NCGC Assay Protocol Summary:
Human chordoma cell line UCH-1 was dispensed at 800 per well in 4uL of culture medium into white solid bottom 1536-well plates (Corning Life Sciences, Corning, NY) using a Multidrop Combi (Thermo Scientific, Waltham, MA) dispenser. The assay plates were incubated at 37 C and 5% CO2 for an overnight, and then 23nL of compounds dissolved in DMSO and positive control were transferred using a Pintool station (Wako, San Diego, CA). Compound treatment was followed by the addition of 1uL of the combination compounds (1uM Auranofin, 500nM each of Camptothecin, Doxorubicin, Rubitecan, and Topotecan) and assay medium to each well of the assay plates using Flying Reagent Dispenser (FRD, Aurora Discovery, San Diego, CA). The assay plates were incubated at 37 C and 5% CO2 for 48hr. Then 5uL of CellTiter-Glo reagent (Promega Corporation, Madison, WI) was added to each well of the assay plates using FRD. After 30min incubation at room temperature, the luminescence signal was quantified using a ViewLux plate reader (PerkinElmer, Shelton, CT).
% is scaled to controls: 0 for no effect and ±100 for the full control effect; potency is read from the fitted curve at half-maximal effect.

Row | Compound | activity, negative = inhibition | Potency
1 | CCOP(=O)(OCC)O/C(=C/Cl)c1ccc(Cl)cc1Cl | -1.6% [at 46.1 µM, with auranofin plus four topoisomerase inhibitors] | –
2 | CN(C)[C@@H]1C(=O)C(C(N)=O)=C(O)[C@@]2(O)C(=O)C3=C(O)c4c(O)ccc(Cl)c4[C@@](C)(O)[C@H]3C[C@@H]12 | -1.83% [at 20.6 µM] | –
3 | CC(=O)OO | -3.42% [at 46.1 µM, with auranofin plus four topoisomerase inhibitors] | –
4 | Clc1ccc(Cl)cc1 | -29.2% [at 46.1 µM, with auranofin plus four topoisomerase inhibitors] | –
5 | CN1C2CCC1CC(OC(c1ccccc1)c1ccc(Cl)cc1)C2 (stereo not given) | -29.1% [at 46.1 µM, with auranofin plus four topoisomerase inhibitors] | –
6 | COc1ccc(OC)c([C@@H](O)[C@H](C)N)c1 | 12.1% | –
7 | NCC(O)c1cccc(O)c1 (stereo not given) | -12% [at 46.1 µM, with auranofin plus four topoisomerase inhibitors] | –
8 | Oc1cccc[c]1[Hg][Cl] | – | 15.8 µM [with auranofin plus four topoisomerase inhibitors] (active)
9 | C[C@@H](Cc1ccccc1)N(C)C | -9.84% | –
10 | C/C(=C\c1csc(C)n1)[C@@H]1C[C@@H]2O[C@]2(C)CCC[C@H](C)[C@H](O)[C@@H](C)C(=O)C(C)(C)[C@@H](O)CC(=O)O1 | -24.5% | –
11 | CC[C@H]1[C@@H]2C[C@H]3[C@@H]4N(C)c5ccccc5[C@]45C[C@@H](C2[C@H]5O)N3[C@@H]1O (stereo not given in full) | -24.5% [at 20.6 µM, with auranofin plus four topoisomerase inhibitors] | –
12 | OC[C@@H](O)[C@H]1O[C@@H]2O[C@@H](C(Cl)(Cl)Cl)O[C@@H]2[C@H]1O | -3.26% [at 46.1 µM, with auranofin plus four topoisomerase inhibitors] | –
13 | O=C1OC2(c3cc(Br)c(O)cc3Oc3c2cc(Br)c(O)[c]3[Hg])c2ccccc21 (stereo not given) | -34.9% [at 20.6 µM, with auranofin plus four topoisomerase inhibitors] | –
14 | O=C(C[C@@H]1NCCC[C@H]1O)Cn1cnc2cc(Br)c(Cl)cc2c1=O | 1.85% | –
15 | C[C@@H]([C@H](O)c1ccccc1)N(C)C | -17.2% | –
16 | c1cc2c(c(NC3=NCCN3)c1)CCCC2 | -26.1% | –
17 | CC(Cc1ccccc1)NC=O (stereo not given) | -0.408% [at 46.1 µM, with auranofin plus four topoisomerase inhibitors] | –
18 | CNc1ccc(C(=O)CC(O)CCC(C)C2OC(=O)CC(O)CC(=O)CC(O)CC(O)CC(O)CC(O)CC3(O)CC(O)C(C(=O)OC)C(CC(O[C@@H]4O[C@H](C)[C@@H](O)[C@H](N)[C@@H]4O)/C=C/C=C/C=C/C=C/C=C/C=C/C=C/C2C)O3)cc1 (stereo not given in full) | -3.28% [at 46.1 µM, with auranofin plus four topoisomerase inhibitors] | –
19 | CN1c2ccccc2C(NCCCCCCC(=O)O)c2ccc(Cl)cc2S1(=O)=O (stereo not given) | -5.39% | –
20 | CCC/C=C/C=C/C(=O)O[C@H]1/C(=C/C(=O)OC)C[C@H]2C[C@H]([C@@H](C)O)OC(=O)C[C@H](O)C[C@@H]3C[C@H](OC(C)=O)C(C)(C)[C@](O)(C[C@@H]4C/C(=C/C(=O)OC)C[C@H](/C=C/C(C)(C)[C@]1(O)O2)O4)O3 | -22.3% [at 46.1 µM, with auranofin plus four topoisomerase inhibitors] | –

Row | Compound | activity, negative = inhibition | Potency
21 | CN[C@H]1C[C@@H](N)[C@H](O)[C@@H](O[C@@H]2O[C@H](CO)[C@H](O)[C@@H]3OC4(O[C@H]23)O[C@H](C(N)CO)[C@H](O)[C@H](O)[C@H]4O)[C@@H]1O (stereo not given in full) | -22.9% | –
22 | CC(N)Cc1ccc(O)cc1 (stereo not given) | -16% | –
23 | CN1[C@@H]2CC[C@H]1CC(OC1c3ccccc3CCc3ccccc31)C2 (stereo not given in full) | -4.78% [at 20.6 µM] | –
24 | CCC1(C)CC(=O)NC(=O)C1 | -16.7% [at 20.6 µM] | –
25 | N#CC(C#N)=Cc1cc(O)c(O)c(O)c1 | 1.05% | –
26 | O=S(=O)(O)c1cc(O)ccc1O | -13.8% [at 20.6 µM, with auranofin plus four topoisomerase inhibitors] | –
27 | C#CCN1CC(=O)N(COC(=O)C2C(C=C(C)C)C2(C)C)C1=O (stereo not given) | -22.7% [at 46.1 µM, with auranofin plus four topoisomerase inhibitors] | –
28 | COc1cc2c(cc1OC)[C@@]13CCN4CC5=CCO[C@H]6CC(=O)N2[C@H]1[C@H]6[C@H]5C[C@H]43 | -12% | –
29 | Cc1cc(C)cc(C(=O)OC2C[C@H]3CC[C@@H](C2)N3C)c1 (stereo not given in full) | -5.33% | –
30 | CC(C)CCON=O | -20% | –
31 | CN(C)CCCCCCN(C)C (tested in a mixture with another compound) | -1.37% | –
32 | Cc1ccccc1-n1c(C)nc2ccccc2c1=O | -4.53% | –
33 | ClCC1CO1 (stereo not given) | 1.61% [at 46.1 µM, with auranofin plus four topoisomerase inhibitors] | –
34 | C=CC[C@]1(O)CC[C@H]2[C@@H]3CCC4=CCCC[C@@H]4[C@H]3CC[C@@]21C | -17.5% | –
35 | CC(=O)O[C@H]1CC[C@@]2(C)C(=CC[C@@H]3[C@@H]2CC[C@]2(C)C(=O)CC[C@@H]32)C1 | -5.9% [at 20.6 µM] | –
36 | O=C1CN(O)C(c2ccccc2)=c2cc(Cl)ccc2=N1 | -3.44% | –
37 | CCNCC(O)c1cccc(O)c1 (stereo not given) | -47.9% [at 20.6 µM, with auranofin plus four topoisomerase inhibitors] | –
38 | C[C@@H](CO)NC(=O)[C@@H]1C=C2c3cccc4[nH]cc(c34)C[C@H]2N(C)C1 | -22.3% | –
39 | O=c1ccc2cc(O[C@@H]3O[C@H](CO)[C@@H](O)[C@H](O)[C@H]3O)c(O)cc2o1 | -5.56% [at 20.6 µM, with auranofin plus four topoisomerase inhibitors] | –
40 | CC(C)(O)[C@@H]1[C@H]2OC(=O)[C@@H]1[C@]1(O)C[C@H]3O[C@]34C(=O)O[C@H]2[C@]14C | 1.8% | –
